Giardia kill = Giardia lamblia killing; AID 540267; 340,000 compounds, 0.15% hits; Giardia lamblia trophozoite viability; activity change, % at 7.66 µM, hits read low; in the data active means activity change below about -80%; inconclusive means between about -30% and that limit;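 further: parasites exposed to compound for two days anaerobically before the ATP read; on the % scale 0 is the no-effect control and ±100 the full control effect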
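Luminescent ATP signal served as the viability read-out, measured 15-30 min after adding ATP detection reagent to trophozoites that had been incubated with compounds for 48 hrs at 37 deg C anaerobically at 100 cells/well.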
TrxR1 substrate = rat thioredoxin reductase 1 substrate activity. O89049. AID 588456. purified TrxR1 substrate turnover, NADPH consumption readout. Potency, µM (doses to about 114 µM), inactives show top-dose activity change, negative = substrate turnover. 390,000 compounds, 0.01% hits; further: potency means the concentration at half of the fitted maximal effect; on the % scale 0 is the no-effect control and ±100 the full control effect; nearly all actives have a fitted effect of over 50% in size
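Rat TrxR1, dispensed at 90 nM, was prereduced with 400 uM NADPH (final) for 5 min at ~22 deg C, then incubated with compound 15 min before 400 uM selenite. A first-read NADPH fluorescence drop versus no-compound background flagged substrates.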
IL2 activator = IL-2 activation | IL-2 activation reporter assay, cell-based qHTS; stimulated with anti-CD3/CD4/CD28 beads; in transgenic mouse T cells | activation, % (series mostly up to about 46 µM) | 360,000 compounds, 0.065% hits | AID 652025; in the data active means activation above about 50%; inconclusive means mostly about 30% to 49%; further: 0% is about no effect
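Unstimulated transgenic mouse T cells preincubated 60 min with compound, then stimulated with anti-CD3/anti-CD4-coated beads plus anti-CD28 for 18 h at 37 degrees C. IL-2 response read as EGFP and DsRed fluorescence by plate cytometry.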
mIDH1 inhibitor = blocks human mutant IDH1 R132H enzyme. IDH1-R132H enzyme, NADPH consumption, diaphorase/resazurin fluorescence. Potency, µM (highest dose often 76.6 µM), without a hit: top-dose activity change, negative = inhibition, most hits filed as inhibitors. 390,000 compounds, 0.093% hits. AID 602179; further: potency means the concentration at half of the fitted maximal effect; on the % scale 0 is the no-effect control and ±100 the full control effect; nearly all actives have a fitted effect of over 65% in size
Target sequence (O75874 whole entry R132H, stated change not applied): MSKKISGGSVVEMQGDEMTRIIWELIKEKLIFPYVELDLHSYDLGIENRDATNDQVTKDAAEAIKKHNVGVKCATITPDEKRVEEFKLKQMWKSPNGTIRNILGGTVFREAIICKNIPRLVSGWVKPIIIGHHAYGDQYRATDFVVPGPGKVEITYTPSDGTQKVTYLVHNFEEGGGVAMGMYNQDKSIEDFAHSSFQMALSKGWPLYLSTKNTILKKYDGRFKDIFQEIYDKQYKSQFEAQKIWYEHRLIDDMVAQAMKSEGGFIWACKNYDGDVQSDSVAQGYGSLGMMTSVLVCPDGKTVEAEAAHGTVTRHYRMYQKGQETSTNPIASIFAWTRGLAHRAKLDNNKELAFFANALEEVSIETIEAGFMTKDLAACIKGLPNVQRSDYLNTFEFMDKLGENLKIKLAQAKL
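IDH1-R132H (0.5 ug/mL dispensed) in pH 7.5 Tris buffer was preincubated 30 min with compound, then given a substrate mix of 0.016 mM NADPH and 2 mM alpha-KG for 80 min at room temperature; remaining NADPH was read by diaphorase/resazurin fluorescence.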
BRCA1 expr up = increases BRCA1 expression; MCF7-BRCA1-FFLuc reporter, luminescence, 48 h; response scale: scaled: vehicle 0%, 10 µM genistein 100%; Potency, µM (doses to about 46.1 µM), for inactives: top-dose activation, usual class: activators; 380,000 compounds, 1.1% hits; further: potency means the concentration at half of the fitted maximal effect; nearly all actives have a fitted effect of over 80% in size
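MCF7-BRCA1-FFLuc, 2000 cells/well; 2 h attach, 37 °C/5% CO2; compound 48 h; luciferase substrate 15 min; luminescence end-point. Norm. to genistein 10 microM max activation and DMSO; concentration-response curves fitted.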
rTrxR1 inhibitor = blocks rat thioredoxin reductase 1. recombinant rTrxR1, NADPH fluorescence consumption, selenite substrate. Potency, µM (highest dose often 114 µM), for inactives: at the top dose activity change, negative = inhibition, most hits filed as inhibitors. 390,000 compounds, 1% hits. AID 588453; further: potency means the concentration at half of the fitted maximal effect; on the % scale 0 is the no-effect control and ±100 the full control effect; nearly all actives have a fitted effect of over 65% in size
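Rat TrxR1 (90 nM in the dispensed reagent) was pre-reduced with 400 uM NADPH for 5 min at room temperature, then incubated with compound for 15 min. After 400 uM selenite was added, NADPH fluorescence (Ex 340/Em 450 nm) was followed for 8 min.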
Resorufin autofl = counter-screen for mutant IDH1 inhibitors: fluorescence interference; shares compounds with mIDH1 inhibitor; Resorufin detection reagent fluorescence interference, cell-free; inhibition of signal, % at 51.2 µM; 750 tested, under 10 active;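 further: 0% = wells with normal resorufin and full inhibition = wells lacking resorufin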
WT IDH1 inh = inhibits human wild-type IDH1, mutant selectivity check; 750 compounds, 9% hits; WT IDH1 enzyme, NADPH diaphorase/resazurin fluorescence; Potency, µM (highest dose often 115 µM), for the others: at the top dose activity change, negative = inhibition, usual class: inhibitors; AID 623995; shares compounds with mIDH1 inhibitor;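 further: potency means the concentration at half of the fitted maximal effect; 0% = full WT IDH1 enzyme control and full inhibition = no enzyme wells; nearly all actives have a fitted effect of over 55% in size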
Target sequence (O75874 whole entry, looked up): as the sequence (O75874 whole entry R132H, stated change not applied) above, with H132R counted along it
mIDH1 confirm = inhibits human mutant IDH1 enzyme in cherrypick confirmation. AID 624002. Potency, µM (series often up to 76.6 µM), without a hit: top-dose activity change, negative = inhibition, most hits filed as inhibitors. shares compounds with mIDH1 inhibitor. 750 compounds, 83% hits. IDH1 R132H enzyme, NADPH diaphorase/resazurin fluorescence; further: potency means the concentration at half of the fitted maximal effect; nearly all actives have a fitted effect of over 50% in size
Numbers without * were called inactive; ? = inconclusive; / = not tested or not shown; [ ] = another dose, or the depositor's remark. An excerpt weighted towards active compounds, which were near 2.2% of everything screened. Unless noted, the call rests on the fitted dose curve; in most records, active means well fitted curve in the direction sought with a large enough effect; inconclusive means small, poorly fitted or top-dose-only effect, or another doubt; inactive means no such curve, though single readings can be large; an effect the other way counts as inactive or inconclusive.

SMILES	Giardia kill	TrxR1 substrate	IL2 activator	mIDH1 inhibitor	BRCA1 expr up	rTrxR1 inhibitor	Resorufin autofl	WT IDH1 inh	mIDH1 confirm
O=C(CSc1cn(CCNC(=O)c2c(F)cccc2F)c2ccccc12)Nc1ccc(F)cc1	/	-6%	/	5%	-12%	0%	/	/	/
COc1ccc2c(c1)c1c(c(=O)n(-c3ccc(C)cc3)c(=O)n1CC(=O)N1CCCC1)n2C	/	280%	/	-20%	/	191%	/	/	/
O=C(N/N=C/c1ccccc1)c1ccc(-c2ccccc2)cc1	3	3%	0	11%	59%	12%	/	/	/
CNC(=O)COC(=O)CCC(=O)c1cccs1	1	-3%	0	-3%	-4%	21%	/	/	/
Cc1ccc(-c2nc(=Nc3c(C)cc(C)cc3C)sn2-c2ccccc2)cc1	-5	9%[0.0914 µM]	/	/	-69%	2%	/	/	/
Cc1ccc(N(C(=O)c2ccco2)C(C(=O)NC2CCCC2)c2ccco2)c(C)c1 (configuration not stated)	-9	-1%	1	?	-42%	5%	4	0%	20µM*
Cc1cc(C)c2c(n1)sc1c(=O)n(-c3cc(Cl)ccc3C)nnc12	/	3%	/	-1%	/	20%	/	/	/
CCn1cc(S(=O)(=O)c2ccccc2)c(=O)c2cc(F)c(N3CCCCCC3)cc21	/	47%	/	?	/	71%	2	5%	20µM*
Cc1ccc(N(C(=O)CCC(=O)Nc2cc(C)on2)C(C(=O)NC2CCCC2)c2ccccc2)cc1 (configuration not stated)	-3	0%	0	?	-21%	0%	-4	-4%	22µM*
COc1ccc(-c2c(-c3ccsc3)oc(=O)c3cc(OC)c(OC)cc23)cn1	7	14%	-2	28µM*	0%	24%	0	-3%	8.9µM*
CCCC(=O)NCCc1c2n(c3ccc(OC)cc13)Cc1ccccc1-2	/	/	/	/	/	33%[57.1 µM]	/	/	/
CC1(C)Cc2c(c(N3CCOCC3)nc3sc4c(NN)ncnc4c23)CS1	15	-4%	0	23µM*	-100%	2%	-5	?	14µM*
CCn1c(=O)c2cc(C(=O)N(C)c3ccccc3F)sc2c2ccccc21	-9	0%	0	?	-34%	12%	-7	-1%	28µM*
Cc1ccnc2c(N)cccc12	/	3%	/	/	/	7%	/	/	/
O=C(OCc1ccccc1)/C(=C/c1cccc2ccccc12)NC(=O)c1ccccc1	6	2%[57.1 µM]	-4	2%	-15%	6%[57.1 µM]	/	/	/
O=C(/C=C/c1ccc(Br)cc1)NC(=O)c1ccccc1O	3	5%[57.1 µM]	2	2%	74%	16%[57.1 µM]	/	/	/
O=c1[nH]c(/C=C/c2ccc([N+](=O)[O-])cc2)c([N+](=O)[O-])c(=O)[nH]1	22	-10%	1	46µM*	0%	-14%	7	-9%	32µM*
CCc1nnc2c(N3CCN(c4cccc(C(F)(F)F)c4)CC3)nc3ccccc3n12	/	41%	/	23%	/	61%	/	/	/
Cc1cccc(CC(=O)Nc2ccc3nc(N4CCC(C)CC4)cc(C)c3c2)c1	/	24%	/	9%	5%	6%	/	/	/
CCOC(=O)c1nnc2cc(-c3ccc(Br)cc3)nn2c1C	-1	9%[57.1 µM]	1	-1%	27%	-2%[57.1 µM]	/	/	/
Cc1ccc(-n2nc(CO)c(C(=O)NCCCCc3ccccc3)n2)cc1	/	2%	/	14%	/	26%	/	/	/
O=C(CSc1nccn1Cc1ccc(F)cc1)NCc1ccc(F)cc1	/	1%[57.1 µM]	/	0%	-16%	20%[57.1 µM]	/	/	/
COC(=O)c1cnn(-c2nc(OC)cc(OC)n2)c1C	18	-5%	-4	-1%	-14%	0%	/	/	/
COc1ccc(N(C(=O)Cn2cnc3ccccc32)C(C(=O)NC2CCCCC2)c2ccccc2)cc1 (configuration not stated)	4	-4%	-1	9.3µM*	-14%	0%	1	-6%	2.8µM*
Cc1c2cnn(CC(=O)N3CCCCC3)c(=O)c2c(C)n1Cc1ccc(Cl)cc1	/	0%	/	-11%	/	-5%	/	/	/
SMILES	Giardia kill	TrxR1 substrate	IL2 activator	mIDH1 inhibitor	BRCA1 expr up	rTrxR1 inhibitor	Resorufin autofl	WT IDH1 inh	mIDH1 confirm
Cc1cc2ccccc2n1CCNC(=O)c1ccc(Br)cc1	/	-8%	/	6%	43%	4%	/	/	/
Cc1ccc(O)c(-c2n[nH]c3c2C(c2ccccc2F)N(Cc2ccco2)C3=O)c1 (configuration not stated)	/	-4%	/	?	/	17%	-10	-21%	25µM*
CCCOc1ccc(C2c3c(-c4ccccc4O)n[nH]c3C(=O)N2Cc2ccncc2)cc1OCC (configuration not stated)	/	24%	/	?	/	-13%	-5	?	45µM*
O=C(Nc1cccc(Cl)c1)c1cnc2sc(N3CCCC3)nn2c1=O	/	1%[57.1 µM]	/	/	/	-1%[57.1 µM]	/	/	/
COc1cc(C2c3c(-c4ccccc4O)n[nH]c3C(=O)N2Cc2ccco2)ccc1OCC(C)C (configuration not stated)	/	-3%	/	?	/	8%	1	-19%	20µM*
Cc1c(C(=O)NC2CC2)oc2ccccc12	-14	-3%	1	-12%	23%	21%	/	/	/
COC(=O)C1=CC(C(=O)c2cccs2)=NN(c2ccc(OC)cc2)C1C(=O)OC (configuration not stated)	-19	-3%	-3	?	-3%	8%	2	1%	-4%
CCOc1cccc(C2c3c(-c4cc(C)ccc4O)n[nH]c3C(=O)N2Cc2ccco2)c1 (configuration not stated)	/	-11%	/	32µM*	/	9%	1	-2%	11µM*

Bioassay records from PubChem.
